IL1B secr inh = blocks inflammasome-driven IL-1 beta release; AID 743279; 4.7% of 360,000 active; THP-1 LPS/ATP IL-1B secretion, AlphaLISA, 16 h; stronger effect = lower value; activity change, % at 57.5 µM; in the data active = activity change below about -50%; inconclusive = mostly about -30% to -49%
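Secreted IL-1B measured by AlphaLISA bead assay after 16 h compound exposure of THP-1 cells; compounds (final up to 57.5 uM) added 1 h before LPS (250 ng/mL) and ATP (1.25 mM) stimulation; lower signal means less secretion.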
HT1080NT lethal = kills 2HG-producing HT-1080-NT fibrosarcoma cells | HT-1080-NT fibrosarcoma viability, CellTiter-Glo ATP luminescence, 48 h | Potency, µM (series often up to 46.1 µM), inactives show at the highest dose activity, negative = less viability, usual class: cytotoxic | 1.6% of 360,000 active;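 also: NT is the 2HG producing partner of a matched IDH1 knockdown line; potency is read from the fitted curve at half-maximal effect; 0% = DMSO-treated cells and -100% = media-only wells without cells; nearly all actives have a fitted effect of over 55% in size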
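Read-out is CellTiter-Glo luminescence after 10 minutes at room temperature, following 48 hours' compound treatment of HT-1080-NT cells (750 cells/well, RPMI, 5% FBS, 37 degrees C).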
12-LOX inh = ALOX12 (human) lipoxygenase inhibition. P18054. purified 12hLO, xylenol orange hydroperoxide absorbance. Potency, µM (series often up to 108 µM), for the others: top-dose activity change, negative = inhibition, actives largely listed as inhibitors. 1.1% of 580,000 active. AID 1671190; also: potency is read from the fitted curve at half-maximal effect
Target sequence (P18054 whole entry, looked up): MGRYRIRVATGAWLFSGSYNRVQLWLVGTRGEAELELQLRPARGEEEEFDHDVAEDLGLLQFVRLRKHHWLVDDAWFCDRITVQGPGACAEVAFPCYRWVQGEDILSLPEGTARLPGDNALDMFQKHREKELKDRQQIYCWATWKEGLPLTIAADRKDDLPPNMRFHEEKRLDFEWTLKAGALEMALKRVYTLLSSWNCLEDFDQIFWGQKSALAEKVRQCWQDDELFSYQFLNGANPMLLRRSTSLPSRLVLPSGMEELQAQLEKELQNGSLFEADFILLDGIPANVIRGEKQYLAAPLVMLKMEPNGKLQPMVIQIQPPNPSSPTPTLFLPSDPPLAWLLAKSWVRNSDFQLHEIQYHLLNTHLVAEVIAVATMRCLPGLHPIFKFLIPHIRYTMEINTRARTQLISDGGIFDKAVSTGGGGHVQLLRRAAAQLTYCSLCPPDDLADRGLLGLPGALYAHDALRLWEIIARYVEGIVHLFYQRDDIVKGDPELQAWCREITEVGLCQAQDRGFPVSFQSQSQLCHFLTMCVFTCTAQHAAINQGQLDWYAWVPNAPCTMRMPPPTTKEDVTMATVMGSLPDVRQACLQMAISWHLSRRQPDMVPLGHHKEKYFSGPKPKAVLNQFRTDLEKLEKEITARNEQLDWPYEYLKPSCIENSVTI
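Purified human 12hLO (150 nM final) in 25 mM Hepes, 0.01% Triton X-100, pH 7.0 was preincubated 15 min at room temperature with compound. Then 40 uM arachidonic acid was added, 30 min. Hydroperoxide was read by Fe-XO absorbance ratio 573/405 nm.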
DT40 TDP1 CPT = DT40-hTDP1 cell growth loss with CPT | chicken DT40 Tdp1-/-;hTDP1 cells + 20 nM CPT, ATP luminescence, 48 h | Potency, µM (titrated, usually from 46.2 µM), for the others: at the highest dose activity change, negative = growth inhibition, hits mostly inhibitors | 12% of 420,000 active | AID 686979; also: potency is read from the fitted curve at half-maximal effect; nearly all actives have a fitted effect of over 55% in size
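Chicken DT40 Tdp1-/- cells complemented with human TDP1, 400 cells/well, exposed to compounds plus 20 nM camptothecin for at least 48 h at 37 C; viability read as ATP content by CellTiter-Glo luminescence.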
DT40 TDP1 no CPT = qHTS for Inhibitors of human tyrosyl-DNA phosphodiesterase 1 (TDP1): qHTS in cells in absence of CPT | DT40 Tdp1-/- hTDP1 cells, no CPT, ATP luminescence, 48 h | Potency, µM (top dose mostly 46.2 µM), without a hit: top-dose activity change, negative = growth inhibition, most hits filed as inhibitors | 15% of 420,000 active | AID 686978, 2013; also: potency is read from the fitted curve at half-maximal effect; nearly all actives have a fitted effect of over 55% in size
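Chicken DT40 Tdp1-/- cells complemented with human TDP1, screened without camptothecin (DMSO vehicle only), 400 cells/well. Compounds pin-transferred, cells incubated at 37 °C for at least 48 hr. Growth read as ATP-dependent luminescence (CellTiter-Glo, 30 min at RT).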
HT1080 IDH1KD tx = HT-1080 IDH1 knockdown cell toxicity (counter line). AID 686971. Potency, µM (series often up to 46.1 µM), for inactives: at the highest dose activity, negative = toxicity, most hits filed as cytotoxic. HT-1080 IDH1 knockdown viability, ATP luminescence, 48 h. 2% of 360,000 active;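 also: potency is read from the fitted curve at half-maximal effect; 0% = DMSO wells and -100% = cell-free medium wells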
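Using the IDH1-knockdown HT-1080 line run in the same batch and compound series as the NT line, viability after 48 h at 37 °C was determined by CellTiter-Glo luminescence and expressed as % activity.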
Active calls of the source: *; ? = inconclusive; · = no result shown; ! = repeats disagree; [ ] = dose if it differs, or a comment. Many of the other results were omitted from the sample, so hits are more common in it than they were. Unless noted, calls follow the shape of the dose curve; as a rule, active = well fitted curve in the direction sought with a large enough effect; inconclusive = small, poorly fitted or top-dose-only effect, or another doubt; inactive = no such curve, though single readings can be large; an effect the other way counts as inactive or inconclusive. Unless noted, % is scaled to controls: 0 for no effect and ±100 for the full control effect.

SMILES | IL1B secr inh | HT1080NT lethal | 12-LOX inh | DT40 TDP1 CPT | DT40 TDP1 no CPT | HT1080 IDH1KD tx
C=CCNC(=S)N1CCN(c2ccccc2Cl)CC1 | -23 | 7% | -13% | ? | ? | 8%
Cc1cc(NC2CCCC2)n2nc(C)c(-c3ccccc3)c2n1 | -74* | -4% | 0% | ? | ? | -24%
Cc1ccccc1NC(=O)Nc1ccc(C(F)(F)F)cc1 | -10 | -28% | -15% | 9.2µM* | 8.2µM* | ?
Cc1cccc(OCC(=O)N2CCC3(CC2)NC(=O)N(c2cccc(F)c2)N3)c1 | · | · | 2.2µM* | · | · | ·
COC(=O)[C@]1(Cc2ccccc2)N[C@H](CN(C)C(=O)C2CCCCC2)[C@@H]2C(=O)N(Cc3ccccc3)C(=O)[C@@H]21 | -6 | 1% | -1% | 21µM* | 16µM* | 1%
Cc1nc(SC(C)c2ccc(F)c(F)c2)sc1CC(N)=O (centres undefined) | · | · | -7% | · | · | ·
Cc1ccnc(Nc2nc(-c3ccc(O)cc3)cs2)c1 | -21 | -18% | ? | 1% | -27% | -28%
O=C(C[n+]1ccccc1Br)c1ccc(Cl)cc1 | · | · | · | ? | 14µM* | ·
Cc1nc([N+](=O)[O-])c(Br)n1CC(=O)c1ccc(F)cc1 | -97* | ? | -22% | ? | 16µM* | 18µM*
COc1cccc(CNS(=O)(=O)c2ccc3c(c2)OCC(C(=O)N2CCCCC2)O3)c1 (centres undefined) | · | · | 4% | · | · | ·
CCOc1ccc(NC(=O)COc2ncnc3ccccc23)c([N+](=O)[O-])c1 | · | · | -10% | · | · | ·
CCOCCCNC(=O)N1CCC(OC2CCN(Cc3ccccc3)CC2)CC1 | · | · | 37% | · | · | ·
COCCn1c(N2CCC(Cc3ccccc3)CC2)nc2c1c(=O)[nH]c(=O)n2C | · | · | 8% | · | · | ·
Cc1ccc(NN2C(=O)C=C(c3ccccc3)C2=O)cc1 | -28 | 23µM* | ? | 5.8µM* | 7.3µM* | 16µM*
COc1ccc(-c2nc3scc(CCNS(=O)(=O)c4ccc5c(c4)OCCO5)n3n2)cc1OC | · | · | ? | ? | 21µM* | ·
COC(=O)CC(NC(=O)c1ccc(C#N)cc1)c1ccc(C)cc1 (centres undefined) | · | · | -3% | · | · | ·
CCCCCOc1ccc(C(=O)N(Cc2ccco2)C2CCS(=O)(=O)C2)cc1 (centres undefined) | 3 | -5% | -3% | ? | ? | -18%
CC(C)(C)NC(=S)NN | · | · | -11% | · | · | ·
COc1ccc(Cn2c(C)nc3c(c(=O)c4ccccc4n3C)c2=O)cc1 | -11 | -1% | 5% | -19% | ? | -10%
COc1cccc2c(Nc3cccc(O)c3)cc(C)nc12 | · | · | 9% | · | · | ·
Cn1c(C=O)c(C#Cc2ccccc2)c2ccccc21 | 49 | 5% | -3% | ? | 23µM* | -26%
Cc1cccc(C)c1NC(=O)c1cnn(-c2ccccc2)c1C | -62* | 20% | 6% | -18% | -12% | 8%
NC(=O)C(NC(=O)NCC(F)(F)F)C(N)=O | · | · | 24% | · | · | ·
Cc1cccc(N=Nc2c(N)n[nH]c2-c2ccc(Cl)cc2)c1 | -54* | ? | -1% | ? | ? | ?
C=C1CCN([C@@H](C)C(=O)NCc2cc(OC)c(OC)c(OC)c2)S(=O)(=O)c2ccccc21 | 3 | 9% | 3% | ? | ? | 6%
SMILES | IL1B secr inh | HT1080NT lethal | 12-LOX inh | DT40 TDP1 CPT | DT40 TDP1 no CPT | HT1080 IDH1KD tx
O=C(/C=C/c1ccc2c(c1)OCO2)NCCSCc1cccc(Cl)c1 | -7 | -25% | -18% | -20% | -19% | ?
COc1ccccc1NC(=O)CSc1oc(-c2cccs2)nc1S(=O)(=O)c1ccc(C)cc1 | · | · | -11% | ? | ? | ·
COc1ccccc1-c1c(C)nn2c(-c3ccccc3)cc(C)nc12 | -70* | -6% | 4% | 15µM* | 21µM* | -17%
Cc1ccc(NC(=O)Cc2nnc(SCC(=O)NC34CC5CC(CC(C5)C3)C4)n2C)c(C)c1 | · | · | -13% | · | · | ·
COc1ccc2c(c1)C1C=CCC1C(c1cc3c(cc1Br)OCO3)N2 (centres undefined) | 7 | 10µM* | -15% | ? | 18µM* | 10µM*
O=C(NNC(=S)NC(=O)c1ccc(F)cc1)c1cccnc1 | 22 | -21% | -21% | ? | 18µM* | -13%
COc1ccc(C(=O)C2CCN(C(=S)Nc3ccc(F)cc3)CC2)cc1 | -63* | 1% | -13% | -28% | -13% | 0%
COc1ccc(CN2CCC3CC2c2cc(Cl)ccc23)cc1 (centres undefined) | 11 | -7% | 0% | 18µM* | 18µM* | -1%
COc1ccc(S(=O)(=O)N2CCOCC2)cc1NC(=O)Cc1ccsc1 | 20 | 11% | -10% | 1% | -5% | 16%
CCS(=O)(=O)c1ncc(Cl)c(C(=O)Nc2ccc(C)cc2)n1 | -99* | 18µM* | 10% | 1.6µM* | 1.8µM* | 15µM*
COC(=O)c1ccc2nc(C3CCCCC3)c(CC(C)(C)C)n2c1 | 65 | ? | ? | ? | ? | ?
O=C(Nc1ccc2c(c1)OCO2)c1cc(C2CCCN(C(=O)C3CCCCC3)C2)on1 (centres undefined) | -22 | -26% | -4% | 23µM* | ? | ?
O=C(O)c1ccc(OCCCCCCOC2CCCCO2)cc1 (centres undefined) | 27 | 16% | 0% | ? | 18µM* | 13%
COc1ccc(CCNC(=O)CN(c2cc(C)cc(C)c2)S(=O)(=O)c2c(C)noc2C)cc1OC | -4 | 11% | 10% | ? | 18µM* | 18%
COc1ccc(NC(=O)c2cn(C)c(=O)c3cc(OC)c(OC)cc23)cc1OC | 30 | -3% | 5% | 16% | -18% | -2%
Cc1cccc(-n2cc(-c3ccccc3)c3c(=O)[nH]cnc32)c1 | -88* | -8% | ? | 0% | -25% | -14%
CC1(CCc2ccc3c(c2)OCO3)NCCc2c1[nH]c1ccccc21 (centres undefined) | -57* | -26% | ? | ? | 18µM* | -19%
Cn1c(CSCc2ccc(Cl)c(Cl)c2)nnc1SCC(=O)Nc1nccs1 | -9 | -9% | 38%[57.4 µM] | 26µM* | 18µM* | -19%
COCC(=O)NC1CCC12CCN(C(=O)Cc1c[nH]c3ccccc13)CC2 (centres undefined) | · | · | 51% | · | · | ·
CCCNC(=O)C(C)Sc1nc2ccc(F)cc2c(=O)[nH]1 (centres undefined) | · | · | 12% | · | · | ·
